Data as given in PubChem BioAssay AID1159580 (chemical genetic matrix, 2015).
“And” between values parts separate entries of the source, which are not always exact repeats. Identical values can stand only once. Hit rate of the full screen: of about 5,500 compounds, about 2,000 (36%) were called active. Not shown: some 18% with an inconclusive outcome. No stated cut-off is given here; in the data, active means normalized growth mostly below about 0.91 (no sharp cut-off); inconclusive means no clear call, values can overlap the other calls; inactive means mostly above about 0.92. Some of the results follow.

Assay: chemical genetic growth profiling, strain panel (AID 1159580);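 further: tested at 20 µM; growth read once vehicle control cultures reached saturation at 30 °C; 1 = growth at the plate median or of vehicle wells; lower values mean less growth of the strain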
Conditions: S. cerevisiae deletion strains, growth OD
[1] = locus YHR030C, strain SLT2, active compounds read low
[2] = locus YHR079C, strain IRE1, active compounds read low
[3] = locus YJL095W, strain BCK1, active compounds read low
[4] = locus YJR066W, strain TOR1, active compounds read low
[5] = locus YLR113W, strain HOG1, active compounds read low
[6] = locus YNL183C, strain NPR1, active compounds read low
[7] = locus YOR231W, strain MKK1, active compounds read low
[8] = locus YPL256C, strain CLN2, active compounds read low

Measured: normalized growth

C[C@H]1CC2C([C@@H](O)C[C@@]3(C)C2CC[C@]3(O)C(=O)COC(=O)CCC(=O)O)[C@@]2(C)C=CC(=O)C=C12 (some centres undefined)
inactive: [1] 0.999 | [2] 1.02 | [3] 1.02 | [4] 1 | [5] 1.04 | [6] 0.995 | [7] 1.06 | [8] 1.03

CC1=C2[C@H]3OC(=O)[C@@H](C)[C@@H]3CC[C@@]2(C)C=CC1=O
inactive: locus YAL013W, strain DEP1, active compounds read low 1.01 | locus YAL021C, strain ccr4, active compounds read low 0.97 | locus YAL026C, strain drs2, active compounds read low 0.968 | locus YAL030W, strain snc1, active compounds read low 0.982 | locus YBL061C, strain skt5, active compounds read low 0.968 | locus YBR009C, strain hhf1, active compounds read low 0.975 | locus YBR021W, strain FUR4, active compounds read low 0.972 | locus YBR023C, strain chs3, active compounds read low 0.953 | locus YBR171W, strain sec66, active compounds read low 0.962 | locus YBR229C, strain ROT2, active compounds read low 1.01 | locus YBR231C, strain swc5, active compounds read low 0.992 | locus YBR279W, strain paf1, active compounds read low 0.994 | locus YCL011C, strain gbp2, active compounds read low 0.979 | locus YCL016C, strain dcc1, active compounds read low 0.995 | locus YCL029C, strain bik1, active compounds read low 1.04 | locus YCL061C, strain MRC1, active compounds read low 0.976 | locus YCL069W, strain vba3, active compounds read low 0.967 | locus YCR088W, strain abp1, active compounds read low 0.976 | locus YDL005C, strain med2, active compounds read low 0.964 | locus YDL035C, strain GPR1, active compounds read low 1.02 | locus YDL040C, strain nat1, active compounds read low 0.979 | locus YDL074C, strain BRE1, active compounds read low 1.02 | locus YDL101C, strain DUN1, active compounds read low 1.02 | locus YDL185W, strain tfp1, active compounds read low 1.02 | locus YDL192W, strain arf1, active compounds read low 1.03 | locus YDR001C, strain nth1, active compounds read low 0.98 | locus YDR069C, strain doa4, active compounds read low 0.946 | locus YDR101C, strain arx1, active compounds read low 1.01 | locus YDR137W, strain rgp1, active compounds read low 0.972 | locus YDR159W, strain sac3, active compounds read low 0.941 | locus YDR162C, strain NBP2, active compounds read low 1.02 | locus YDR195W, strain ref2 0.953 | locus YDR297W, strain sur2, active compounds read low 0.968 | locus YDR318W, strain mcm21, active compounds read low 1.04 | locus YDR334W, strain swr1, active compounds read low 0.96 | locus YDR335W, strain msn5, active compounds read low 0.987 | locus YDR388W, active compounds read low 1.01 | locus YDR392W, strain spt3, active compounds read low 0.99 | locus YDR502C, strain sam2, active compounds read low 1.02 | locus YEL003W, strain gim4, active compounds read low 0.98 | locus YEL037C, strain rad23, active compounds read low 0.978 | locus YEL061C, strain CIN8 (second series), active compounds read low 0.972 | locus YEL061C, strain CIN8, active compounds read low 1.01 | locus YER015W, strain faa2, active compounds read low 0.974 | locus YER016W, strain bim1, active compounds read low 0.978 | locus YER110C, active compounds read low 1.02 | locus YER111C, strain swi4, active compounds read low 0.963 | locus YER155C, strain BEM2 (second series), active compounds read low 0.946 | locus YER155C, strain BEM2, active compounds read low 1 | locus YER167W, strain BCK2, active compounds read low 1.01 | locus YFR010W, strain ubp6, active compounds read low 0.953 | locus YGL078C, strain dbp3, active compounds read low 1.02 | locus YGL086W, strain mad1, active compounds read low 1.01 | locus YGL167C, strain pmr1, active compounds read low 0.963 | locus YGL173C, strain kem1, active compounds read low 0.974 | locus YGL227W, strain vid30, active compounds read low 0.984 | locus YGL240W, strain doc1, active compounds read low 0.963 | locus YGL248W, strain PDE1, active compounds read low 1.03 | locus YGL253W, strain hxk2, active compounds read low 0.98 | locus YGR078C, strain PAC10, active compounds read low 1.02 | locus YGR135W, strain pre9, active compounds read low 1.03 | locus YGR229C, strain SMI1, active compounds read low 1.05 | locus YGR252W, strain gcn5, active compounds read low 0.991 | locus YHR013C, strain ard1, active compounds read low 0.956 | locus YHR027C, strain rpn1, active compounds read low 0.986 | [1] 0.981 | locus YHR079C, strain IRE1 (second series), active compounds read low 1.02 | [2] 1 | locus YHR094C, strain hxt1, active compounds read low 1.03 | locus YHR129C, strain ARP1, active compounds read low 1.01 | locus YHR142W, strain chs7, active compounds read low 0.98 | locus YHR200W, strain rpn10, active compounds read low 1.01 | locus YIL066C, strain RNR3, active compounds read low 1.02 | locus YIL073C, strain SPO22, active compounds read low 1.06 | locus YIL125W, strain kgd1, active compounds read low 1.02 | locus YIR030C, strain dcg1, active compounds read low 1.02 | locus YJL092W, strain hpr5, active compounds read low 0.975 | locus YJL095W, strain BCK1 (second series), active compounds read low 0.964 | [3] 1.03 and 0.993 | locus YJL115W, strain asf1, active compounds read low 0.973 | locus YJL129C, strain trk1, active compounds read low 0.962 | locus YJL134W, strain LCB3, active compounds read low 1.01 | locus YJL154C, strain vps35, active compounds read low 0.98 | locus YJL164C, strain tpk1, active compounds read low 0.984 | locus YJL166W, strain qcr8, active compounds read low 0.969 | locus YJL168C, strain set2, active compounds read low 1.02 | locus YJL187C, strain SWE1 (second series), active compounds read low 1.02 | locus YJL187C, strain SWE1, active compounds read low 0.966 | locus YJR043C, strain POL32, active compounds read low 1.01 | [4] 0.956 | locus YJR075W, strain HOC1, active compounds read low 1.02 | locus YKL009W, strain mrt4, active compounds read low 1.03 | locus YKL068W, active compounds read low 0.995 | locus YKL085W, strain MDH1 (second series), active compounds read low 1.02 | locus YKL085W, strain MDH1, active compounds read low 1.02 | locus YKL160W, strain elf1, active compounds read low 0.994 | locus YKL190W, strain CNB1, active compounds read low 1.01 | locus YKR001C, strain vps1, active compounds read low 1.03 | locus YKR026C, strain gcn3, active compounds read low 0.965 | locus YKR091W, strain srl3, active compounds read low 0.983 | locus YLL001W, strain dnm1, active compounds read low 0.996 | locus YLL026W, active compounds read low 0.995 | locus YLL041C, strain sdh2, active compounds read low 0.998 | locus YLR027C, strain aat2, active compounds read low 0.979 | locus YLR039C, strain RIC1, active compounds read low 1.04 | locus YLR058C, strain SHM2, active compounds read low 1.02 | locus YLR102C, strain apc9, active compounds read low 1.03 | [5] 0.963 | locus YLR221C, strain rsa3, active compounds read low 0.959 | locus YLR258W, strain gsy2, active compounds read low 0.985 | locus YLR262C, strain YPT6 (second series), active compounds read low 0.997 | locus YLR262C, strain YPT6, active compounds read low 1.06 | locus YLR268W, strain sec22, active compounds read low 1.02 | locus YLR320W, strain mms22, active compounds read low 0.978 | locus YLR342W, strain FKS1 (second series), active compounds read low 1.01 | locus YLR342W, strain FKS1, active compounds read low 0.974 | locus YLR357W, strain rsc2, active compounds read low 0.948 | locus YLR370C, strain arc18, active compounds read low 0.977 | locus YLR371W, strain rom2, active compounds read low 1.01 | locus YLR384C, strain iki3, active compounds read low 0.96 | locus YLR418C, strain cdc73, active compounds read low 1.03 | locus YML016C, strain PPZ1, active compounds read low 1.02 | locus YML032C, strain rad52, active compounds read low 1.02 | locus YML120C, strain ndi1, active compounds read low 1.01 | locus YML124C, strain tub3, active compounds read low 1.02 | locus YMR058W, strain fet3, active compounds read low 0.977 | locus YMR078C, strain ctf18, active compounds read low 1.04 | locus YMR125W, strain sto1, active compounds read low 0.968 | locus YMR129W, active compounds read low 0.997 | locus YMR205C, strain PFK2, active compounds read low 0.982 | locus YMR223W, strain ubp8, active compounds read low 1.01 | locus YMR231W, strain pep5, active compounds read low 0.973 | locus YMR263W, strain SAP30, active compounds read low 1.02 | locus YMR307W, strain GAS1, active compounds read low 1.05 | locus YNL067W, strain RPL9B, active compounds read low 1.02 | locus YNL071W, strain lat1, active compounds read low 0.994 | locus YNL153C, strain GIM3, active compounds read low 1.03 | [6] 0.951 | locus YNL209W, strain ssb2, active compounds read low 0.981 | locus YNL233W, strain BNI4, active compounds read low 1.02 | locus YNL248C, strain rpa49, active compounds read low 0.962 | locus YNL250W, strain rad50, active compounds read low 1.04 | locus YNL271C, strain bni1, active compounds read low 1.02 | locus YNL298W, strain CLA4, active compounds read low 1.03 | locus YNL307C, strain MCK1, active compounds read low 1.03 | locus YNL322C, strain KRE1 (second series), active compounds read low 0.954 | locus YNR049C, strain mso1, active compounds read low 0.983 | locus YNR052C, strain pop2, active compounds read low 1.01 | locus YOL012C, strain htz1 0.992 | locus YOL147C, strain pex11, active compounds read low 1.02 | locus YOR001W, strain rrp6, active compounds read low 0.939 | locus YOR061W, strain CKA2, active compounds read low 1.02 | locus YOR069W, strain VPS5, active compounds read low 1.01 | locus YOR070C, strain gyp1, active compounds read low 0.984 | locus YOR080W, strain dia2, active compounds read low 0.97 | locus YOR083W, strain WHI5, active compounds read low 1.01 | locus YOR106W, strain vam3, active compounds read low 1 | locus YOR136W, strain idh2, active compounds read low 1.01 | locus YOR144C, strain elg1, active compounds read low 1.02 | locus YOR184W, strain ser1, active compounds read low 1.03 | [7] 0.965 | locus YOR265W, strain rbl2, active compounds read low 0.99 | locus YOR270C, strain vph1, active compounds read low 0.926 | locus YOR290C, strain snf2, active compounds read low 0.982 | locus YOR316C, strain cot1, active compounds read low 1.02 | locus YPL051W, strain arl3, active compounds read low 0.987 | locus YPL078C, strain atp4, active compounds read low 0.988 | locus YPL106C, strain sse1, active compounds read low 0.96 | locus YPL240C, strain hsp82, active compounds read low 0.964 | locus YPL241C, strain CIN2, active compounds read low 1.01 | [8] 0.977 | locus YPR119W, strain clb2, active compounds read low 1.01 | locus YPR141C, strain kar3, active compounds read low 1.02 | locus YPR163C, strain tif3, active compounds read low 1.03 | locus YPR167C, strain met16, active compounds read low 1.02 | strain wtn01, active compounds read low 1
